The list is not random: actives were taken first. Their share in the collection is about 8.7%.
Pf growth 96h = P. falciparum growth inhibition at 96 hours; P. falciparum luciferase reporter growth, 96 h; Potency, µM (series often up to 28.7 µM), for the others: at the top dose activity change, negative = inhibition, hits mostly inhibitors; actives 6.9% (n = 320,000)
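Readout is luminescence from an integrated firefly luciferase in P. falciparum. Red cells, 2% hematocrit and 0.05% parasitemia final, were cultured with compound through two parasite generations (96 hours) at 37 C, 5% CO2.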
Pf growth 48h = P. falciparum growth inhibition at 48 hours (one generation); P. falciparum luciferase growth in erythrocytes, 48 h; Potency, µM (doses to about 28.7 µM), for the others: at the highest dose activity change, negative = inhibition, usual class: inhibitors; actives 5.9% (n = 310,000); AID 504832
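First compound was added to culture medium, then infected red cells at 0.1% parasitemia and 2% hematocrit (final). After incubation at 37 C under 5% CO2, luciferase detection reagent was dispensed and light output recorded.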
Vaccinia mCherry = vaccinia inhibition (mCherry reporter); AID 720579; Vaccinia virus mCherry reporter infection, fluorescence; Potency, µM (doses to about 36.5 µM), inactives show top-dose activity change, negative = inhibition, usual class: inhibitors; actives 0.63% (n = 310,000); calls by dose curve; tested in A549 cells; also: nearly all actives have a fitted effect of over 35% in size
Vaccinia Venus = inhibitors of vaccinia virus (Venus reporter) | actives 0.46% (n = 330,000) | Vaccinia virus Venus reporter expression, fluorescence | Potency, µM (titrated, usually from 36.5 µM), for inactives: top-dose activity change, negative = inhibition, hits mostly inhibitors; calls by dose curve; tested in A549 cells; also: nearly all actives have a fitted effect of over 30% in size
AMA1 RON2 block = inhibitors of Plasmodium falciparum AMA1-RON2 interaction; AlphaScreen AMA1-biotinylated RON2 peptide binding; Potency, µM (series often up to 58.2 µM), for the others: at the top dose activity change, negative = inhibition, actives largely listed as inhibitors; actives 0.2% (n = 360,000);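 also: 0% = vehicle wells and -100% = peptide control; nearly all actives have a fitted effect of over 45% in size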
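AMA1 (3D7) with his tag at 25 nM final met compounds first, then biotinylated RON2 peptide at 25 nM; detection used donor plus acceptor beads, 10 µg/mL apiece, read by AlphaScreen after 30 min at room temperature.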
An asterisk follows results filed as active; [ ] = dose if it differs, or a comment. Unless noted, calls follow the shape of the dose curve; as a rule, active = well fitted curve in the direction sought with a large enough effect; inconclusive = small, poorly fitted or top-dose-only effect, or another doubt; inactive = no such curve, though single readings can be large; an effect the other way counts as inactive or inconclusive. Unless noted, % is scaled to controls: 0 for no effect and ±100 for the full control effect; potency is read from the fitted curve at half-maximal effect.

How did Cc1ccc(S(=O)(=O)Nc2ccc(S(=O)(=O)Nc3nccs3)cc2)c([N+](=O)[O-])c1 do in these assays?
Pf growth 96h: 2.9µM*; Pf growth 48h: 4%; AMA1 RON2 block: -2%

How did COc1ccccc1C1CN(Cc2cccc3c2OCO3)Cc2ccccc2O1 (centres undefined) do in these assays?
Vaccinia mCherry: -14%; Vaccinia Venus: -7%

How did Oc1ccc(Cl)cc1Cc1cc(Cl)ccc1O do in these assays?
Pf growth 96h: inconclusive; Pf growth 48h: inconclusive; Vaccinia mCherry: inconclusive; Vaccinia Venus: inconclusive; AMA1 RON2 block: 3%

How did COc1ccc(C(=O)Nc2nnc(Cc3ccc(OC)c(OC)c3)s2)c(OC)c1 do in these assays?
Pf growth 96h: 151%; Pf growth 48h: 2.3µM*; Vaccinia mCherry: -5%; Vaccinia Venus: -26%; AMA1 RON2 block: -9%

Results for CCCS(=O)(=O)n1nc(-c2ccccc2)cc1N ?
Pf growth 96h: 9.3µM*; Vaccinia mCherry: 10%; Vaccinia Venus: -4%; AMA1 RON2 block: 9%

How did Cc1ccc(C)c(CSc2nnc3[nH]c(=O)cc(C)n23)c1 do in these assays?
Vaccinia mCherry: -14%; Vaccinia Venus: -6%

How did CCCCSc1nc(SCC(=O)NCc2ccco2)c2c3c(sc2n1)COC(C)(CC)C3 (centres undefined) do in these assays?
Pf growth 96h: 9.3µM*; Pf growth 48h: inconclusive; AMA1 RON2 block: -9%

How did c1cc2c3c(cccc3c1)C(N1CCCCC1)=N2 do in these assays?
Pf growth 96h: 12µM*; Pf growth 48h: inconclusive; Vaccinia mCherry: -4%; Vaccinia Venus: -21%; AMA1 RON2 block: 1%

Results for c1ccc(-c2ccc(-c3n(-c4ccccn4)c4ccccc4[n+]3-c3ccccn3)cc2)cc1 ?
Pf growth 96h: 15µM*; Pf growth 48h: inconclusive; AMA1 RON2 block: -21%

Results for CCOc1cc(C#N)c(NC(=O)Cn2nnc3ccccc32)cc1OCC ?
Pf growth 96h: 5.9µM*; Pf growth 48h: 6%; AMA1 RON2 block: -8%

How did CCOC(=O)N/N=C/c1cc(C)n(-c2ccccc2)c1C do in these assays?
Pf growth 96h: inconclusive; Pf growth 48h: inconclusive; AMA1 RON2 block: 17%

How did COCCCNC(=O)Cn1c(=O)n(-c2cccc(C)c2)c(=O)c2c3c(sc21)CN(C(C)=O)CC3 do in these assays?
Vaccinia mCherry: -12%; Vaccinia Venus: -6%

How did O=C(NCc1cccnc1)c1cnn2ccccc12 do in these assays?
Pf growth 96h: 163%; Vaccinia mCherry: -12%; Vaccinia Venus: -3%; AMA1 RON2 block: 9%

Results for Cc1cccc(NC(=S)Nc2cccc(C(F)(F)F)c2)n1 ?
Pf growth 96h: inconclusive; Pf growth 48h: inconclusive; Vaccinia mCherry: -10%; Vaccinia Venus: 0%; AMA1 RON2 block: 23%

How did CC(=O)c1nn(-c2ccccc2)cc1C(=O)c1cccc(Br)c1 do in these assays?
Pf growth 96h: -6%; Pf growth 48h: 2%; AMA1 RON2 block: 0%

What do the screens show for `O=C(Cn1nc2ccccc2n1)N1CCOc2ccc(CN3CCc4sccc4C3)cc2C1`?
Vaccinia mCherry: -4%; Vaccinia Venus: 6%

Results for COc1ccc(Cl)cc1-n1nnc(-c2nsc(NC(=O)c3ccccc3Cl)n2)c1C ?
Vaccinia mCherry: -7%; Vaccinia Venus: -5%

Results for CCCn1c(SC(C)C(=O)NCC2CCCO2)nc2sc3c(c2c1=O)CCC3 (centres undefined) ?
Pf growth 96h: inconclusive; Pf growth 48h: 13µM*; Vaccinia mCherry: -6%; Vaccinia Venus: -10%; AMA1 RON2 block: 5%

What do the screens show for `CC(C)c1ccc(C(=O)Nc2cccnc2)cc1`?
Pf growth 96h: 10µM*; Pf growth 48h: 317%; Vaccinia mCherry: -12%; Vaccinia Venus: -22%; AMA1 RON2 block: -3%

How did COc1ccc(-c2nc3c4ccccc4n(CC(=O)N4CCN(c5ccccc5F)CC4)c(=O)n3n2)cc1 do in these assays?
Vaccinia mCherry: -14%; Vaccinia Venus: -6%

Results for Cc1nn2c(NCc3ccccn3)cc(C(C)C)nc2c1-c1ccccc1 ?
Pf growth 96h: 1.7µM*; Pf growth 48h: 1.7µM*; AMA1 RON2 block: 106%

How did O=C(CC(Nc1ccccc1)C(=O)O)c1ccccc1 (centres undefined) do in these assays?
Pf growth 48h: 174%; Vaccinia mCherry: -12%; Vaccinia Venus: -9%; AMA1 RON2 block: 11%

What do the screens show for `COc1cc(CN=C(C)c2c(O)n(C3CCCCC3)c(=O)[nH]c2=O)cc(OC)c1`?
Pf growth 96h: 0%; Pf growth 48h: inconclusive; Vaccinia mCherry: -21%; Vaccinia Venus: -9%; AMA1 RON2 block: -6%

How did Nn1cnnc1N/N=C/c1ccc(Cl)cc1Cl do in these assays?
Pf growth 96h: -24%; Pf growth 48h: 35%; Vaccinia mCherry: 8.9µM*; Vaccinia Venus: inconclusive; AMA1 RON2 block: 21%

Results for CC[C@@H](C)C(NC(=O)OC(C)(C)C)c1cn([C@@H](Cc2cc3ccccc3[nH]2)C(=O)N2CCN(C(=O)OC(C)(C)C)CC2)nn1 (some centres undefined) ?
Pf growth 96h: 3.7µM*; Pf growth 48h: inconclusive; Vaccinia mCherry: -23%; Vaccinia Venus: inconclusive; AMA1 RON2 block: -2%

How did O=C(Nc1ccccn1)c1cccc(S(=O)(=O)N2CCCc3ccccc32)c1 do in these assays?
Pf growth 96h: 10µM*; Pf growth 48h: 7.4µM*; AMA1 RON2 block: 4%

What do the screens show for `O=C(C[C@H]1C[C@H](C(=O)N2CCCCC2)[C@@]2(CCc3ccccc3)c3[nH]c4ccc(Cl)cc4c3CCN2C1=O)NCCc1ccccn1`?
Vaccinia mCherry: inconclusive; Vaccinia Venus: 13µM*; AMA1 RON2 block: 35%

Results for Cc1ccc(CNC(=O)c2ccc(CSCc3cccc(C)c3)o2)cc1 ?
Vaccinia mCherry: -3%; Vaccinia Venus: -1%

How did O=C(CC(=O)c1c(F)cccc1Cl)c1ccccc1O do in these assays?
Pf growth 96h: inconclusive; Pf growth 48h: 12µM*; Vaccinia mCherry: -6%; Vaccinia Venus: -11%; AMA1 RON2 block: 37%

Results for COc1ccc(-c2noc(COc3cc(C)ccc3C)n2)cc1OC ?
Vaccinia mCherry: -18%; Vaccinia Venus: -7%

Results for COc1cc(=O)n2c(c1C(=O)NC(C)c1ccco1)CCN(Cc1ccccc1Cl)CC2 (centres undefined) ?
Vaccinia mCherry: inactive; Vaccinia Venus: 0%

What do the screens show for `CCN(CC)S(=O)(=O)c1ccc(N2CCOCC2)c(NC(=O)CC23CC4CC(CC(Br)(C4)C2)C3)c1`?
Pf growth 96h: 10µM*; Pf growth 48h: -20%; Vaccinia mCherry: -19%; Vaccinia Venus: -14%; AMA1 RON2 block: 2%[11.6 µM]

Results for O=C(CN1CCN(C2CCCCC2)CC1)c1ccc2cc[nH]c2c1 ?
Pf growth 96h: 4.7µM*; Vaccinia mCherry: -33%; Vaccinia Venus: -1%; AMA1 RON2 block: 5%

Bioassay records: PubChem, National Center for Advancing Translational Sciences (NCATS)
